What all share (experiment): NCI-60 one-dose screen, 48 h (100 = growth as untreated, 0 = no growth, -100 = all killed)
One assay relates to A549/ATCC NSCLC. The conditions noted are these: 10 µM unless noted.
The test system of a further assay is DU-145 prostate. The conditions noted are these: 10 µM unless noted.
The next assay deals with K-562 leukemia. The conditions noted are these: 10 µM unless noted.
The test system of another assay is RXF 393 renal. The conditions noted are these: 10 µM unless noted.
The next assay concerns SF-295 CNS. The conditions noted are these: 10 µM unless noted.
Another assay relates to UACC-257 melanoma. The conditions noted are these: 10 µM unless noted.
The subject of the next assay is HT29 colon. As to conditions: 10 µM unless noted.
In another assay the test system is SNB-75 CNS. As to conditions: 10 µM unless noted.
A further assay deals with SK-MEL-2 melanoma. The conditions noted are these: 10 µM unless noted.
The subject of another assay is ACHN renal. As to conditions: 10 µM unless noted.
Another assay concerns CAKI-1 renal. The conditions noted are these: 10 µM unless noted.
The subject of a further assay is A498 renal. As to conditions: 10 µM unless noted.
The next assay relates to HL-60(TB) leukemia. As to conditions: 10 µM unless noted.
Another assay concerns OVCAR-5 ovarian. The conditions noted are these: 10 µM unless noted.
Another assay concerns OVCAR-4 ovarian. The conditions noted are these: 10 µM unless noted.
The subject of the next assay is SK-OV-3 ovarian. The conditions noted are these: 10 µM unless noted.
The subject of another assay is HS 578T breast. As to conditions: 10 µM unless noted.
The subject of the next assay is NCI/ADR-RES ovarian. The conditions noted are these: 10 µM unless noted.
Another assay deals with T-47D breast. The conditions noted are these: 10 µM unless noted.
The subject of the next assay is BT-549 breast. The conditions noted are these: 10 µM.

Compounds without any hit were thinned out: in the full panel of roughly 83,000, 20% have a hit.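 96-well plates, one dose, 48 hours. Percent growth reported; active if below 10.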 Values without a mark were called inactive. Active and inactive are the calls of the source.

Consider `ClCCN(CCCl)c1ccc(C=NCCc2c[nH]c3ccccc23)cc1`, for which the growth in the assay with A549/ATCC NSCLC was 88.6%; in the assay on DU-145 prostate it was 56.2%; in the assay with K-562 leukemia, 82.4%; in the assay on RXF 393 renal it was 56.1%; in the assay with SF-295 CNS, 35.6%; in the assay with UACC-257 melanoma, 99.9%. For the same compound, the growth was 85.1% in the assay with HT29 colon; 82.5% with SNB-75 CNS; 125% in the assay on SK-MEL-2 melanoma; 44.5% in the assay with ACHN renal; 23.5% in the assay on CAKI-1 renal; 1.98% (active) with A498 renal. For the same compound, the growth is 91% in the assay with HL-60(TB) leukemia; 94.5% in the assay with OVCAR-5 ovarian; 92.9% with OVCAR-4 ovarian; 81% in the assay with SK-OV-3 ovarian; 89.8% in the assay on HS 578T breast; 76.2% in the assay with NCI/ADR-RES ovarian. Moreover, the growth was 80.6% in the assay with T-47D breast and 81.9% with BT-549 breast.
Consider `Cc1cccc(N(C)c2cccc3c2C(=O)[Se]C3)c1C`, for which the growth was 15.8% with A549/ATCC NSCLC; 34.6% in the assay on DU-145 prostate; 48.2% with K-562 leukemia; 44.7% in the assay with RXF 393 renal; 20.7% in the assay on SF-295 CNS; 50.7% in the assay with UACC-257 melanoma. In addition, the growth is 9.4% (active) in the assay on HT29 colon; 62.8% in the assay on SK-MEL-2 melanoma; 54% in the assay with ACHN renal; 70.1% with CAKI-1 renal; -17.1% (active) in the assay with HL-60(TB) leukemia; 25.5% in the assay on OVCAR-5 ovarian. Besides, the growth was 40.7% in the assay with OVCAR-4 ovarian; 188% in the assay on SK-OV-3 ovarian; 58.8% in the assay on HS 578T breast; 13.6% with NCI/ADR-RES ovarian; 73.4% in the assay with T-47D breast; 52.4% in the assay with BT-549 breast.
Take `CCC(/C=C(C)/C=C/C(=O)c1c(O)c(-c2ccc(O)cc2)c[nH]c1=O)CO` (stereo not given): the growth is 90.2% in the assay on A549/ATCC NSCLC; 9.29% (active) in the assay on DU-145 prostate; 7.07% (active) in the assay on K-562 leukemia; 104% in the assay with RXF 393 renal; 81.1% in the assay on SF-295 CNS; 92.4% with UACC-257 melanoma. The growth in the assay with HT29 colon is 107%; in the assay with SNB-75 CNS, 91.3%; in the assay with SK-MEL-2 melanoma, 88.7%; with ACHN renal, 104%; with CAKI-1 renal it was 81.8%; in the assay on A498 renal, 70.9%. Moreover, the growth in the assay with HL-60(TB) leukemia was 4.76% (active); in the assay with OVCAR-5 ovarian it was 134%; with HS 578T breast, 83.8%; in the assay on NCI/ADR-RES ovarian, 96.2%; with T-47D breast, 92.6%; with BT-549 breast it was 78.8%.
For `CN=C(NN)NN`, the growth in the assay on A549/ATCC NSCLC is 96.2%; in the assay with DU-145 prostate, 111%; with K-562 leukemia, 113%; in the assay with RXF 393 renal, 109%; with SF-295 CNS, 102%; in the assay on UACC-257 melanoma, 109%. Moreover, the growth was 106% in the assay on HT29 colon; 98% in the assay on SNB-75 CNS; 109% in the assay on SK-MEL-2 melanoma; 108% in the assay on ACHN renal; 88.9% in the assay on CAKI-1 renal; 92.4% in the assay on A498 renal. Moreover, the growth in the assay on HL-60(TB) leukemia is 119%; in the assay with OVCAR-5 ovarian it was 111%; in the assay with OVCAR-4 ovarian, 117%; in the assay on SK-OV-3 ovarian it was 110%; with HS 578T breast, 102%; with T-47D breast, 106%. In the assay with BT-549 breast, the growth was 106%.
`CCC(C)/C=C(C)/C=C/C(=O)c1c(O)c(-c2ccc(O)cc2)c[nH]c1=O` (stereo not given): the growth in the assay on A549/ATCC NSCLC was 63.1%; with DU-145 prostate it was 24.8%; in the assay on K-562 leukemia it was 39.2%; with RXF 393 renal, 52.3%; with SF-295 CNS, 57.5%; in the assay on UACC-257 melanoma, 55.8%. The growth in the assay on HT29 colon was 14.3%; with SNB-75 CNS, 51.5%; in the assay with SK-MEL-2 melanoma, 89.1%; in the assay with ACHN renal it was 50.5%; with CAKI-1 renal, -16.5% (active); in the assay with A498 renal, 47.6%. For the same compound, the growth is 36% with HL-60(TB) leukemia; 74.3% in the assay with SK-OV-3 ovarian; 52.7% with HS 578T breast; 33.5% in the assay with NCI/ADR-RES ovarian; 48.6% with T-47D breast; 38.3% with BT-549 breast.
Regarding `CC1(C)N=C(N)N=C(N)N1c1ccc(CCCCc2ccc(Cl)cc2S(=O)(=O)F)c(Cl)c1`, the growth in the assay on A549/ATCC NSCLC was 9.77% (active); with DU-145 prostate it was 22.5%; with K-562 leukemia, 14.5%; in the assay on RXF 393 renal it was 29.6%; in the assay with SF-295 CNS, 22.9%; with UACC-257 melanoma it was 10.1%. In addition, the growth with HT29 colon was 11.4%; with SNB-75 CNS, 51.9%; in the assay on SK-MEL-2 melanoma, 38.3%; in the assay on ACHN renal, 18.7%; in the assay on CAKI-1 renal, 20.6%; in the assay with A498 renal, 54.7%. The growth with HL-60(TB) leukemia is 15.5%; in the assay with OVCAR-5 ovarian, 31.4%; in the assay with OVCAR-4 ovarian it was 50.3%; with SK-OV-3 ovarian, 44.2%; with HS 578T breast, 65.5%; in the assay on NCI/ADR-RES ovarian, 53.3%. For the same compound, the results for the growth with T-47D breast and in the assay with BT-549 breast were 28.6% and 37%, respectively.
For the compound `Nc1cccc(CC(=O)Nc2ccc(S(=O)(=O)F)cc2)c1`, the growth in the assay with A549/ATCC NSCLC is 96.5%; in the assay with DU-145 prostate it was 110%; in the assay with K-562 leukemia, 144%; in the assay on RXF 393 renal it was 87.3%; with SF-295 CNS, 101%; in the assay with UACC-257 melanoma, 103%. Further, the growth in the assay on HT29 colon was 91.9%; with SNB-75 CNS it was 71.8%; in the assay on SK-MEL-2 melanoma, 125%; with ACHN renal, 112%; in the assay with OVCAR-5 ovarian it was 98.5%; in the assay with SK-OV-3 ovarian, 92.4%. In addition, the growth is 99.1% in the assay on HS 578T breast, 92.5% in the assay on T-47D breast and 97% with BT-549 breast.
For the compound `N#C[Se]CCN1C(=O)C2C(C1=O)[C@H]1C=C[C@@H]2S1` (stereo not given in full), the growth with A549/ATCC NSCLC was -19.3% (active); in the assay on DU-145 prostate, -33.3% (active); with K-562 leukemia it was 24.3%; in the assay with RXF 393 renal, -52.2% (active); in the assay with SF-295 CNS, -34.8% (active); in the assay on UACC-257 melanoma, 10.9%. Moreover, the growth is 5.94% (active) in the assay with HT29 colon; 23.4% in the assay with SK-MEL-2 melanoma; -2.15% (active) with ACHN renal; -98.7% (active) with CAKI-1 renal; -48.1% (active) in the assay on HL-60(TB) leukemia; 14.7% in the assay on OVCAR-5 ovarian. Besides, the growth in the assay on OVCAR-4 ovarian was 25.3%; in the assay with SK-OV-3 ovarian, 4.59% (active); with HS 578T breast, -10.3% (active); in the assay with NCI/ADR-RES ovarian, -10.7% (active); in the assay on T-47D breast it was 70.7%; in the assay on BT-549 breast it was -81% (active).
Regarding `CC[C@H](C)[C@H](NC(=O)Nc1ccccc1)C(=O)N(C)[C@H](C[C@@H](OC(C)=O)c1nc(C(=O)N[C@@H](Cc2ccccc2)C[C@H](C)C(=O)OC)cs1)C(C)C`, the growth is 23.5% with A549/ATCC NSCLC; -3.41% (active) in the assay on DU-145 prostate; 15.7% in the assay with K-562 leukemia; 0.067% (active) with RXF 393 renal; 4.42% (active) in the assay with SF-295 CNS; 60.6% with UACC-257 melanoma. Besides, the growth in the assay on HT29 colon is -23.1% (active); in the assay with SNB-75 CNS, 5.16% (active); in the assay on SK-MEL-2 melanoma, -15% (active); in the assay on ACHN renal it was 25.1%; in the assay with A498 renal, -15.6% (active); in the assay with HL-60(TB) leukemia, -17.2% (active). In addition, the growth in the assay on OVCAR-5 ovarian is 28.9%; with OVCAR-4 ovarian, 31.5%; in the assay with SK-OV-3 ovarian, 25.4%; in the assay on HS 578T breast, 5.14% (active); with NCI/ADR-RES ovarian it was 59.1%; in the assay on T-47D breast, 61.6%. Besides, in the assay on BT-549 breast, the growth is 2.56% (active).

Source of the values: PubChem BioAssay (NCI).
